Test systems include SR leukemia; RPMI-8226 leukemia; OVCAR-8 ovarian; OVCAR-5 ovarian; OVCAR-4 ovarian; SK-OV-3 ovarian; IGROV1 ovarian; OVCAR-3 ovarian; HS 578T breast; NCI/ADR-RES ovarian.
What all share (assay): NCI-60 one-dose screen, 48 h (100 = growth as untreated, 0 = no growth, -100 = all killed)
What all share (conditions): 10 µM unless noted

Molecules are shown by their SMILES. About 83,000 compounds went through this panel and 20% of them were active in at least one assay; those are over-represented in the sample as a whole.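 Negative percent growth values reflect cell death: -40 means 40% of the cells present at the start died, and -100 means all died.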 A number with no mark means an inactive call. The source made the active and inactive calls. The calls were made as follows: active = growth percent below 10; inactive = the rest.

For the compound `O=C(O)c1ccc[n+](CC(=O)N2CCN(c3cc4c(cc3F)c(=O)c(C(=O)O)cn4C3CC3)CC2)c1`, the growth in the assay on SR leukemia is 17.2%; in the assay on RPMI-8226 leukemia, 75.4%; with OVCAR-8 ovarian, 79.7%; with OVCAR-5 ovarian, 107%; in the assay on OVCAR-4 ovarian it was 60.4%; with SK-OV-3 ovarian it was 109%. Further, the growth in the assay on IGROV1 ovarian was 95.8%; with OVCAR-3 ovarian it was 55.6%; with HS 578T breast, 87.9%; with NCI/ADR-RES ovarian, 94.7%.
For the compound `COc1cccc(-c2nc3occn3c2-c2ccnc(NCCCNS(=O)(=O)c3cccc(F)c3)n2)c1`, the growth in the assay on SR leukemia was 107%; in the assay on RPMI-8226 leukemia it was 68.1%; in the assay with OVCAR-8 ovarian, 72.2%; in the assay on OVCAR-5 ovarian it was 135%; in the assay with OVCAR-4 ovarian it was 71.9%; in the assay on SK-OV-3 ovarian, 86.3%. In addition, the growth in the assay on IGROV1 ovarian was 89%; in the assay with OVCAR-3 ovarian, 88.1%; with HS 578T breast, 92.6%; in the assay on NCI/ADR-RES ovarian, 85.8%.
As to `O=C1c2ccccc2C(=O)c2c(NCCN=Cc3ccccc3O)cccc21`, the growth was -33.2% (active) in the assay on SR leukemia; 78.8% with RPMI-8226 leukemia; 21% with OVCAR-8 ovarian; 78.9% in the assay with OVCAR-5 ovarian; 72.1% in the assay with OVCAR-4 ovarian; 56.9% in the assay with SK-OV-3 ovarian. The growth was 51.9% in the assay on IGROV1 ovarian, 72.3% with OVCAR-3 ovarian, 43.4% in the assay with HS 578T breast and 59.9% in the assay on NCI/ADR-RES ovarian.
As to `Nc1nc(SN=Nc2ccc(S(N)(=O)=O)cc2)c2[nH]cnc2n1`, the growth was 5.59% (active) in the assay with SR leukemia; -15.3% (active) with RPMI-8226 leukemia; 11.2% with OVCAR-8 ovarian; 19.4% with OVCAR-5 ovarian; 34.7% with OVCAR-4 ovarian; 7.11% (active) in the assay with SK-OV-3 ovarian. The growth with IGROV1 ovarian is 39.8%; in the assay on OVCAR-3 ovarian it was -13.7% (active); in the assay on HS 578T breast it was 36.5%; in the assay with NCI/ADR-RES ovarian it was 17.6%.
As to `C=C(C)[C@@H]1CC[C@]2(C(=O)O)CC[C@]3(C)[C@H](CC[C@@H]4[C@@]5(C)C[C@@H](CC#Cc6ccc(Br)cc6)C(=O)C(C)(C)[C@@H]5CC[C@]43C)[C@@H]12`, the growth is 55.2% with SR leukemia; 33.4% with RPMI-8226 leukemia; 35.6% in the assay with OVCAR-8 ovarian; 73.8% with OVCAR-5 ovarian; 30.3% in the assay on OVCAR-4 ovarian; 50.5% with SK-OV-3 ovarian. Besides, the growth is 58.6% in the assay on IGROV1 ovarian, 51.4% in the assay on OVCAR-3 ovarian, 59% with HS 578T breast and 76.4% in the assay with NCI/ADR-RES ovarian.
Take `Cc1cc2nc(-c3ccccc3)c(-c3ccccc3)nc2cc1C`: the growth in the assay with SR leukemia was 76.9%; in the assay with RPMI-8226 leukemia, 88.1%; with OVCAR-8 ovarian it was 108%; in the assay on OVCAR-5 ovarian, 115%; in the assay on OVCAR-4 ovarian it was 98.9%; with SK-OV-3 ovarian, 108%. The growth in the assay with IGROV1 ovarian is 112%; with OVCAR-3 ovarian it was 113%; in the assay with HS 578T breast, 118%; in the assay on NCI/ADR-RES ovarian, 93.1%.
Take `CCCCCN1C=C/C(=C\C(=O)N(C)c2cccc3ccccc23)c2ccccc21`: the growth is 81.5% in the assay with SR leukemia; 78.5% in the assay with RPMI-8226 leukemia; 98.4% with OVCAR-8 ovarian; 109% in the assay on OVCAR-5 ovarian; 86.5% in the assay with OVCAR-4 ovarian; 99.6% with SK-OV-3 ovarian. The growth is 93.7% in the assay with IGROV1 ovarian, 96.9% in the assay with OVCAR-3 ovarian, 99.9% with HS 578T breast and 106% in the assay on NCI/ADR-RES ovarian.
Consider `Clc1nc(Nc2ccccc2)nc(Nc2ccccc2)n1`, for which the growth with SR leukemia is 45.8%; in the assay with RPMI-8226 leukemia, 82.8%; with OVCAR-8 ovarian, 112%; in the assay with OVCAR-5 ovarian, 101%; in the assay with OVCAR-4 ovarian, 86.1%; in the assay on SK-OV-3 ovarian it was 96.5%. Also, the growth in the assay with IGROV1 ovarian is 91.9%; in the assay with OVCAR-3 ovarian it was 103%; with HS 578T breast it was 121%; in the assay on NCI/ADR-RES ovarian it was 94.6%.
Turning to `CC(C)(C)OC(=O)N1C/C(=C\c2ccoc2)C(=O)/C(=C/c2ccoc2)C1`, the growth was -8.41% (active) with SR leukemia; -23% (active) with RPMI-8226 leukemia; 101% in the assay on OVCAR-8 ovarian; 97% in the assay with OVCAR-5 ovarian; 100% in the assay on OVCAR-4 ovarian; 99.5% with SK-OV-3 ovarian. Also, the growth in the assay with IGROV1 ovarian was 95.6%; in the assay on OVCAR-3 ovarian, 106%; in the assay on HS 578T breast, 90.6%; with NCI/ADR-RES ovarian, 97.6%.
For `O=C(O)c1cn(C2CC2)c2cc(N3CCN(C(=O)C[n+]4cccc5ccccc54)CC3)c(F)cc2c1=O`, the growth in the assay on SR leukemia was 15.6%; in the assay with RPMI-8226 leukemia, 61.1%; with OVCAR-8 ovarian it was 74.1%; in the assay with OVCAR-5 ovarian, 100%; in the assay on OVCAR-4 ovarian it was 54.5%; with SK-OV-3 ovarian it was 106%. For the same compound, the growth in the assay with IGROV1 ovarian is 92.7%; with OVCAR-3 ovarian, 51.1%; in the assay with HS 578T breast it was 84.9%; with NCI/ADR-RES ovarian, 93.8%.
As for `O=C(c1ccccc1)N1N=C(c2ccc(-n3ccc(C(F)(F)F)n3)cc2)CC1c1ccc[nH]1` (stereo not given), the growth in the assay on SR leukemia was 66.7%; in the assay with RPMI-8226 leukemia it was 74.7%; in the assay with OVCAR-8 ovarian it was 93.7%; with OVCAR-5 ovarian, 83.4%; in the assay on OVCAR-4 ovarian, 110%; in the assay with SK-OV-3 ovarian, 128%. The growth in the assay on IGROV1 ovarian is 95.8%; in the assay with OVCAR-3 ovarian, 103%; with HS 578T breast, 95.4%; with NCI/ADR-RES ovarian, 90.2%.
Regarding `Fc1cc(C2=NNC(c3ccc[nH]3)C2)ccc1-n1ccc(C(F)(F)F)n1` (stereo not given), the growth is 77.9% in the assay on SR leukemia; 0.914% (active) in the assay with RPMI-8226 leukemia; 89% in the assay with OVCAR-8 ovarian; 96.7% with OVCAR-5 ovarian; 93.6% in the assay on OVCAR-4 ovarian; 112% in the assay with SK-OV-3 ovarian. In addition, the growth is 90% in the assay with IGROV1 ovarian, 85.6% in the assay on OVCAR-3 ovarian, 103% in the assay with HS 578T breast and 90.6% in the assay with NCI/ADR-RES ovarian.
With `FC(F)(F)c1cccc(Oc2ccc(Nc3ncnc4ccc(OCCCN5CCOCC5)cc34)cc2Cl)c1`, the growth was 10.4% with SR leukemia; 32% in the assay with RPMI-8226 leukemia; 56.1% in the assay on OVCAR-8 ovarian; 59.7% in the assay on OVCAR-5 ovarian; 43.7% in the assay with OVCAR-4 ovarian; 22.1% with SK-OV-3 ovarian. Moreover, the growth in the assay with IGROV1 ovarian was 12.2%; with OVCAR-3 ovarian, 51.6%; in the assay on HS 578T breast it was 72.4%; in the assay on NCI/ADR-RES ovarian it was 49.9%.

These data come from PubChem BioAssay (NCI).
